# Source: PubChem BioAssay (National Center for Advancing Translational Sciences (NCATS))
# Most compounds without a hit are left out; they make up all but 2.4% or so of the library.
# WRN inhibitor = qHTS for Inhibitors of WRN Helicase | Bifunctional 3'-5' exonuclease/ATP-dependent helicase WRN (Homo sapiens), Q14191 | WRN helicase unwinding, fluorescent forked duplex, kinetic | Potency, µM (titrated, usually from 114 µM), usual class: inhibitors | actives 0.46% (n = 360,000); further: nearly all actives have a fitted effect of over 55% in size
#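 Kinetic red-fluorescence monitoring (525/598 nm) tracks WRN helicase activity after 100 nM fluorophore-quencher forked duplex and 2 mM ATP are added to 20 nM enzyme pretreated 15 min at room temperature with compound.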
# POLI inh = qHTS for Inhibitors of Polymerase Iota. actives 1% (n = 390,000). Pol iota fluorescent replication assay, 10 min. DNA polymerase iota (Homo sapiens), Q9UNA4. Potency, µM (titrated, usually from 115 µM), hits mostly inhibitors. AID 588590, 2011
#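 Pol iota at 10 nM preincubated 15 min with compounds at room temperature; reaction started with fluorescent substrate, 50 nM final. Fluorescence read kinetically at 0 and 10 min; buffer-only wells as negative control.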
# Pol kappa inh = qHTS for Inhibitors of Polymerase Kappa; DNA polymerase kappa (Homo sapiens), Q9UBT6; purified Pol kappa, fluorescent DNA synthesis assay, 10 min; Potency, µM (series often up to 107 µM), usual class: inhibitors; actives 0.53% (n = 400,000); AID 588579, 2011
#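 Kinetic fluorescence screen: compound preincubated 15 min RT with 10 nM enzyme; 50 nM substrate (final) initiates; reads at 0/10 min.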
# FEN1 inh = qHTS Assay for the Inhibitors of Human Flap endonuclease 1 (FEN1) | P39748 | Recombinant FEN1 flap cleavage, fluorescence, 15 min | Potency, µM (highest dose often 114 µM), usual class: inhibitors | actives 0.35% (n = 390,000); further: nearly all actives have a fitted effect of over 65% in size
# Target sequence (P39748 whole entry, looked up): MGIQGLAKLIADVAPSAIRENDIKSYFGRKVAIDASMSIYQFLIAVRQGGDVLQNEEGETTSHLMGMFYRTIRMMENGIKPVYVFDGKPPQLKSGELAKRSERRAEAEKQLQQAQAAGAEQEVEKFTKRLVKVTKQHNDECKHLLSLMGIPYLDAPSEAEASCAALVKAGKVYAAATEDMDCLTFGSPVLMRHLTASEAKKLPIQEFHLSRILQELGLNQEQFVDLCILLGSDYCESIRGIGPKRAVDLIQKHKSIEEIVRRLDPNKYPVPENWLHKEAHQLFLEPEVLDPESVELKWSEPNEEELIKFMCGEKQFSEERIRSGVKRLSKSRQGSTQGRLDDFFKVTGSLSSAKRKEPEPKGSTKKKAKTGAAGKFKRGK
#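 Steps: FEN1 (10 nM) dispensed; compound added by pin tool; 15 min at room temperature; substrate added to 50 nM final; reads at 0 min and 15 min; data normalized and fitted (four-parameter Hill).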
# POLH inh = qHTS for Inhibitors of Polymerase Eta | DNA polymerase eta (Homo sapiens), Q9Y253 | recombinant Pol eta, fluorescent DNA replication assay | Potency, µM (top dose mostly 114 µM), usual class: inhibitors | actives 1.2% (n = 390,000) | AID 588591, 2011
#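 Pol eta (10 nM) was preincubated with compounds for 15 min at room temperature, after which fluorescent replication substrate (50 nM final) was added to start the reaction. Fluorescence was read kinetically at 0 and 10 min.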
# Pol beta inh = qHTS Assay for Inhibitors of DNA Polymerase Beta | P06746 | Pol beta primer extension/strand displacement, fluorescence kinetic | Potency, µM (highest dose often 114 µM), usual class: inhibitors | actives 1.3% (n = 340,000) | AID 485314, 2010
#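 Kinetic readout of DNA synthesis with strand displacement by Pol beta. Compound and 10 nM enzyme sit 15 min at room temperature; 50 nM substrate starts the reaction, read immediately and at 10 min.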
# A number is an active result; n = inactive; u = inconclusive; x = not tested or not shown; [ ] = remark or other dose. The call rests on the fitted dose curve; in most records, active means well fitted curve in the direction sought with a large enough effect; inconclusive means small, poorly fitted or top-dose-only effect, or another doubt; inactive means no such curve, though single readings can be large; an effect the other way counts as inactive or inconclusive.
SMILES,WRN inhibitor,POLI inh,Pol kappa inh,FEN1 inh,POLH inh,Pol beta inh
O=C(CNC(=O)/C=C/c1ccco1)N=Nc1c(O)[nH]c2ccccc12,n,n,n,n,n,8.91µM
Cc1ccccc1-n1nc(CO)c(C(=O)NCc2cccs2)n1,x,n,n,n,n,n
COC(=O)c1ccc(NC(=O)c2ccccc2OCC(=O)Nc2ccc(Br)cc2)cc1,x,n,n,n,x,x
Cc1[nH][nH]c(=O)c1C(c1ccc(N(C)C)c(Br)c1)c1c(C)[nH][nH]c1=O,n,n,n,n,n,n
COc1ccccc1-n1c(SCC(=O)NC(C)(C)C)nc(O)cc1=O,n,n,n,n,n,n
O=C(Nc1cccc(Cl)c1)c1ccc(=O)[nH]n1,n,17.8µM,n,n,n,n
COC(=O)C1=C[C@@H](C(=O)OC)C2C3=C(C(=O)[C@]2(CC(C)C)NC(=O)c2ccccc2)[C@H](C)n2c(=O)n(C)c(=O)n2[C@@H]3C1 (some centres not stated),x,n,n,n,x,x
COc1ccc(-c2nc(-c3ccccn3)ncc2S(C)(=O)=O)cc1,n,n,n,n,n,n
Cc1ccc(S/C(=N/S(=O)(=O)c2ccc(Cl)cc2)c2ccccc2)cc1,x,n,n,n,x,x
Cc1cc(=O)[nH]c(SCC(=O)Nc2ccc(S(N)(=O)=O)cc2)n1,n,40µM,u,n,20µM,u
CC(NC(=O)COC(=O)c1ccco1)C12CC3CC(CC(C3)C1)C2 (configuration not stated),x,n,n,n,x,x
c1cc(N2CCOCC2)ccc1-c1ccc2nncn2c1,n,x,x,x,x,x
O=C(O)CCCCCNS(=O)(=O)c1ccc2c3c(cccc13)C(=O)N2,u,u,u,n,u,16µM
CC1CCN(C(=O)CSc2nc3ncccc3[nH]2)CC1,n,n,n,n,n,n
O=C(CSc1ccc(-c2ccco2)nn1)c1cccc([N+](=O)[O-])c1,n,12.6µM,u,n,u,28.2µM
COc1ccc(-c2ccc(=O)n(CC(=O)NCc3ccco3)n2)cc1,n,u,n,n,u,50µM
O=C(O)c1cccc(N/N=C/c2cn(-c3ccccc3)nc2-c2cccs2)c1,u,n,n,n,79µM,u
Cc1ccccc1C(=O)OCC(=O)NCc1ccco1,u,50.1µM,n,n,u,x
Cc1ccc2c(c1)C/C(=C/c1ccc(N(C)C)cc1)C2=O,x,n,n,n,x,x
Cc1c(-c2nsc(NC(=O)c3cccs3)n2)nnn1-c1ccc(Cl)cc1,x,u,n,u,u,20µM
COc1cccc(C(=O)Nc2nnc(S(=O)(=O)N3CCCc4ccccc43)s2)c1,x,n,n,n,50µM,n
CCN(CC)C(=O)CSc1nc2ccc(NC(=O)CSc3nnc(N)s3)cc2s1,n,12.6µM,u,n,11.2µM,31.6µM
CC(=O)Nc1ccc(/C=C/c2ccnc3ccccc23)cc1[N+](=O)[O-],x,n,n,n,x,x
COc1cc(-c2nnc(SCCOc3cc(C)cc(C)c3)o2)cc(OC)c1OC,x,n,n,n,n,50.1µM
N#C/C(=C\c1ccc(N2CCCCC2)o1)C(=O)Nc1cccc(Br)c1,89µM,u,n,u,u,n
